Gal4-VP16 FLuc = Gal4-VP16 reporter inhibition counter-screen. Potency, µM (doses to about 53.6 µM), for inactives: at the top dose activity, negative = inhibition, hits mostly inhibitors. hit rate 3.5% among 310,000. Drosophila S2 Gal4-VP16 UAS-luciferase, luminescence, 20 h;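 note: Gal4-VP16 expression switched on by copper sulfate through the metallothionein promoter; nearly all actives have a fitted effect of over 50% in size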
ALDH1A1 inh = blocks purified human ALDH1A1 activity | Potency, µM (doses to about 75.3 µM), inactives show at the top dose activity, negative = inhibition, most hits filed as inhibitors | hit rate 7.3% among 220,000 | Purified ALDH1A1, NADH fluorescence, propionaldehyde substrate; active = well fitted inhibition curve with a large enough effect, not every such curve was filed as active; inconclusive = small, poorly fitted or top-dose-only effect, or another doubt; inactive = no such curve, though single readings can be large or run the other way;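 note: plate controls were no enzyme wells and a reference inhibitor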
PLK1 PBD inh = blocks phosphopeptide binding to human PLK1 polo-box domain | P53350 | Plk1 PBD binding of FITC phosphopeptide, fluorescence polarization | Potency, µM, inactives show max response, negative = inhibition, actives largely listed as inhibitors | hit rate 2.8% among 360,000; note: series mostly up to about 57 µM; nearly all actives have a fitted effect of over 65% in size
Target sequence (P53350 whole entry, looked up, the tested form may be a part): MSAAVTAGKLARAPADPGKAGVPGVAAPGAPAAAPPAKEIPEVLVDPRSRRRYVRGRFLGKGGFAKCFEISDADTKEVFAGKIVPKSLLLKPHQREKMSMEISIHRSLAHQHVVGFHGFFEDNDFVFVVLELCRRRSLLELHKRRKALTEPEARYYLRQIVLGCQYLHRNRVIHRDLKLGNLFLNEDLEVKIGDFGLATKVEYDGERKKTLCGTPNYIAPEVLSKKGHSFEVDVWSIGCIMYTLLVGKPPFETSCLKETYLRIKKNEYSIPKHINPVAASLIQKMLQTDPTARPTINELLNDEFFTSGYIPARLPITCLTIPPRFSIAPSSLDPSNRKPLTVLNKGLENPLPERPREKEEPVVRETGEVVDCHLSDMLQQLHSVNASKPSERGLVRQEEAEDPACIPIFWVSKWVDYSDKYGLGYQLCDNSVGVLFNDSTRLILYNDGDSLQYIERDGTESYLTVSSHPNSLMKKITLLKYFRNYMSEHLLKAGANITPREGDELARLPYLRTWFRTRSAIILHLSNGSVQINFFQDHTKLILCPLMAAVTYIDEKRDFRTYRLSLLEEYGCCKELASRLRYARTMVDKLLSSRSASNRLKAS
Sfp inh = Sfp phosphopantetheinyl transferase inhibition | hit rate 3.5% among 310,000 | Biochemical Sfp PPTase activity, qHTS | Q9F4F7 | Potency, µM, for inactives: largest response in the series, negative = inhibition, hits mostly inhibitors;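 note: the enzyme is Sfp with the accession as filed and its product quenches rhodamine fluorescence; 0% = enzyme reaction without inhibitor and -100% = no enzyme wells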
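Fluorescence-quenching assay: 15 nM Sfp-PPTase preincubated 15 min at room temperature with compound, then 5 uM rhodamine-CoA and 12.5 uM BHQ-2-labelled YbbR peptide added. Fluorescence (ex 525/em 598 nm) read at start and after 30 min; difference gives rate.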
RORgamma inh = inhibitors of mouse ROR gamma transcriptional activity; Potency, µM (top dose mostly 53.6 µM), inactives show top-dose activity change, negative = inhibition, actives largely listed as inhibitors; P51450; AID 2551; Drosophila S2 Gal4-RORgamma UAS-luciferase reporter, 20 h; hit rate 5.4% among 310,000; note: nearly all actives have a fitted effect of over 60% in size
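Read-out: Photinus luciferase luminescence; inhibitors lower reporter signal. Insect Schneider cells with Gal4-ROR gamma fusion under metallothionein promoter, UAS reporter; 700 uM final copper sulfate induction, 20 hr, ambient temperature.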
An asterisk follows results filed as active; [ ] = dose if it differs, or a comment. Only some compounds are listed: those with a hit (about 12% of all), similar ones and a draw of the others. Unless noted, calls come from the whole dose curve; as a rule, active = well fitted curve in the direction sought with a large enough effect; inconclusive = small, poorly fitted or top-dose-only effect, or another doubt; inactive = no such curve, though single readings can be large; an effect the other way counts as inactive or inconclusive. Unless noted, % is set by controls: 0 for no effect and ±100 for the full control effect; potency is the fitted concentration of half-maximal effect.

`O=C(COc1ccccc1[N+](=O)[O-])N/N=C/C=C/c1ccco1` gave Gal4-VP16 FLuc inconclusive, ALDH1A1 inh inconclusive, PLK1 PBD inh -8%, Sfp inh 50µM* and RORgamma inh inconclusive.
O=C(NC(=S)Nc1ccc2oc(=O)ccc2c1)c1cccc(Cl)c1 was read as Gal4-VP16 FLuc -10%, PLK1 PBD inh inconclusive, Sfp inh -7% and RORgamma inh 2.8µM*.
Screening O=C(CN1C(=O)/C(=C2\SC(=S)N(C3CCS(=O)(=O)C3)C2=O)c2ccccc21)Nc1ccccc1 (stereo not given) returned Gal4-VP16 FLuc -21%, ALDH1A1 inh 7.1µM*, PLK1 PBD inh -13%, Sfp inh 28µM* and RORgamma inh 0.89µM*.
Screening c1cc(-c2cnn3cc(-c4ccc(OCCN5CCCCC5)cc4)cnc23)ccn1 returned Gal4-VP16 FLuc 4%, Sfp inh -3% and RORgamma inh 15%.
`COC(=O)c1[nH]c2cc(OC)ccc2c1N` gave Gal4-VP16 FLuc 4%, ALDH1A1 inh inconclusive, PLK1 PBD inh -1%, Sfp inh 25µM* and RORgamma inh 5%.
For CC(C)c1ccc2[nH]c(O)c(N=NC(=O)c3cccc(S(=O)(=O)Nc4ccccc4Cl)c3)c2c1 the results were Gal4-VP16 FLuc -12%, ALDH1A1 inh 20%, PLK1 PBD inh -19%, Sfp inh -8% and RORgamma inh 16%.
For CCOc1cc2[nH]c(=S)n(CCC(=O)NC3CCCCC3)c(=O)c2cc1OCC the results were PLK1 PBD inh -5%.
For C=CCC(C=C)S(=O)(=O)c1ccc(C)cc1 (stereo not given) the results were Gal4-VP16 FLuc -6%, ALDH1A1 inh -11%, PLK1 PBD inh -1%, Sfp inh 17% and RORgamma inh 0%.
Screening CC(=Cc1ccccc1)C(=O)c1ccccc1 returned PLK1 PBD inh -1%.
Screening CC1=CC(C)C(=O)N(C)C(C)=C1 (stereo not given) returned PLK1 PBD inh -5%.
For CCN(CC)c1ccc(/C=N/NC(=O)c2cccc(S(=O)(=O)N3CCOCC3)c2)c(O)c1 the results were Gal4-VP16 FLuc 11µM*, ALDH1A1 inh inconclusive, PLK1 PBD inh -4%, Sfp inh 8% and RORgamma inh 2.8µM*.
`S=C(Nc1ccc(Cl)cc1)NC1CCN(Cc2ccccc2)CC1` gave Gal4-VP16 FLuc inconclusive, ALDH1A1 inh 4µM*, PLK1 PBD inh 4%, Sfp inh -4% and RORgamma inh 18µM*.
Screening CN(N)c1nc(-c2ccccc2)cc(-c2ccccc2)n1 returned Gal4-VP16 FLuc inconclusive, PLK1 PBD inh -1%, Sfp inh -19% and RORgamma inh 13µM*.
Screening C=CCOC(=O)N[C@@H](c1ccccc1)[C@@H](C)[N+](=O)[O-] returned Gal4-VP16 FLuc 2%, ALDH1A1 inh 9%, Sfp inh -10% and RORgamma inh -1%.
S=C(N/N=C/c1ccc2ncccc2c1)Nc1cccnc1 was read as Gal4-VP16 FLuc inconclusive, ALDH1A1 inh -9%, PLK1 PBD inh 4%, Sfp inh -5% and RORgamma inh 4.5µM*.
Screening O=C(CNC(=O)C1COc2ccccc2O1)Nc1ccc(F)c(F)c1 (stereo not given) returned PLK1 PBD inh 4%.
Cc1ccc(S(=O)(=O)N2CC=C(C(=O)NC3CCCC3)CC2)cc1 was read as Gal4-VP16 FLuc 19%, PLK1 PBD inh 27µM*, Sfp inh 6% and RORgamma inh 6%.
For COc1ccc(C(C)=O)cc1Cn1c(=O)cc(C)[nH]c1=O the results were Gal4-VP16 FLuc 3%, PLK1 PBD inh -1%, Sfp inh 15% and RORgamma inh 15%.
`COc1ccc(CNC(=O)CSc2nn3c(=O)c(C(C)(C)C)nnc3s2)cc1OC` gave Gal4-VP16 FLuc 2%, ALDH1A1 inh 11%, PLK1 PBD inh 4%, Sfp inh 14% and RORgamma inh 3.5µM*.
Screening COc1cccc(CN2CCN(Cc3cc(OC)c(OC)cc3OC)CC2)c1 returned Gal4-VP16 FLuc -2%, PLK1 PBD inh 4%, Sfp inh 56µM* and RORgamma inh -5%.
For CC(=O)N1CCN(C2c3cccc4cccc(c34)C2NS(=O)(=O)c2ccccc2)CC1 (stereo not given) the results were Gal4-VP16 FLuc 2%, ALDH1A1 inh inconclusive, PLK1 PBD inh 0%, Sfp inh -2% and RORgamma inh -11%.
`Cc1cc(C)c(C#N)c(SCC(=O)OC2CCCCC2)n1` gave Gal4-VP16 FLuc -5%, ALDH1A1 inh 28µM*, PLK1 PBD inh -4%, Sfp inh -3% and RORgamma inh -24%.
Cc1ccc(N=C2NC(=O)C(CC(=O)NCc3ccccc3)S2)cc1C (stereo not given) was read as Gal4-VP16 FLuc 7%, ALDH1A1 inh 25µM*, PLK1 PBD inh -8%, Sfp inh -14% and RORgamma inh inconclusive.
CCC(C)NC(=S)Nc1ccc2nc(N3CCOCC3)cc(C)c2c1 (stereo not given) was read as Gal4-VP16 FLuc inconclusive, PLK1 PBD inh -5%, Sfp inh -11% and RORgamma inh 10µM*.
`C=CCN1C(=O)CSc2ccc(C(=O)NCCC3=CCCCC3)cc21` gave Gal4-VP16 FLuc inconclusive, ALDH1A1 inh 13µM*, PLK1 PBD inh -6%, Sfp inh -7% and RORgamma inh 34%.
`C=CCNC(=S)NCC1COc2ccccc2O1` (stereo not given) gave Gal4-VP16 FLuc -23%, ALDH1A1 inh 10%, PLK1 PBD inh -3%, Sfp inh 13% and RORgamma inh 11µM*.
O=S(=O)(Nc1nc2ccc(S(=O)(=O)N3CCCCC3)cc2s1)c1ccccc1 was read as Gal4-VP16 FLuc -1%, ALDH1A1 inh 0.35µM*, PLK1 PBD inh inconclusive, Sfp inh -18% and RORgamma inh 0%.
`CC(C)(C)c1ccc(S(=O)(=O)NCC(=O)N2CCCC2)cc1` gave Gal4-VP16 FLuc 4%, PLK1 PBD inh -10%, Sfp inh 22% and RORgamma inh -14%[1.91 µM].
`CCOC(=O)/C(=C/C=C1\Sc2cc(C)c(C)cc2N1CC)C(C)=O` gave Gal4-VP16 FLuc inconclusive, ALDH1A1 inh inconclusive, PLK1 PBD inh 61%, Sfp inh 16µM* and RORgamma inh -31%.
For Cc1ccn2c(-c3csc(NCc4ccccc4)n3)c(C)nc2c1 the results were Gal4-VP16 FLuc inconclusive, ALDH1A1 inh inconclusive, PLK1 PBD inh -10%, Sfp inh inconclusive and RORgamma inh 14µM*.
`Cn1c(COc2ccccc2O)[n+](C)c2ccccc21` gave Gal4-VP16 FLuc -1%, PLK1 PBD inh 3%, Sfp inh 18% and RORgamma inh 0%.
CO/N=C(/C(=O)N[C@@H]1C(=O)N2C(C(=O)O)=CCS[C@H]12)c1csc(N)n1 was read as Gal4-VP16 FLuc 1%, Sfp inh 50µM* and RORgamma inh -2%.

Assay outcomes deposited in PubChem by National Center for Advancing Translational Sciences (NCATS).
